PubChem BioAssay (Tox21)
Values joined by “and” are separate entries in the source; they are usually repeats but may differ in a detail not shown here. Equal entries are not always repeated. Results filed as inconclusive are left out. Where a call stands in place of a potency, no number is given. Some structures have more than one record in an assay (separate samples or runs), and their calls can disagree. Active and inactive are the calls of the source. Calls follow the shape of the full dose curve.

Test: Nuclear factor erythroid 2-related factor 2/antioxidant responsive element (Nrf2/ARE) small molecule agonists: luciferase reporter gene qHTS assay in human keratinocytes (AID 1919969); also: nearly all actives have a fitted effect of over 35% in size
Potency is read from the fitted curve at half-maximal effect.

| Structure (SMILES) | Potency |
| --- | --- |
| c1ccoc1 | inactive |
| CN(N=O)C(N)=O | inactive |
| FC(F)(F)c1ccc(Cl)cc1 | inactive |
| CC(Br)C(=O)O (stereo not drawn) | inactive |
| CCC(=O)C(CC(C)N(C)C)(c1ccccc1)c1ccccc1 (stereo not drawn) | inactive |
| Cc1ccc(N)cc1N | 26.6 µM (active) and 30.6 µM (active) |
| CCc1cccc(C)c1N(C(=O)CCl)C(C)COC (stereo not drawn) | 57.6 µM (active) |
| ClC1=C(Cl)C2(Cl)C3C(Cl)C(Cl)CC3C1(Cl)C2(Cl)Cl (stereo not drawn) | 4.84 µM (active) and 12.2 µM (active) |
| CCCCOC(=O)CCC(=O)OCCCC | inactive |
| COC(=O)NS(=O)(=O)c1ccc(N)cc1 | inactive |
| Cc1cc(-c2ccc(N)c(C)c2)ccc1N | inactive |
| CC(C)OC(=S)S | 15.4 µM (active) |
| CCCCN(CC)C(=O)SCCC | inactive |
| O=C(Cl)C(Cl)Cl | inactive |
| CC1COC2(c3ccccc3Cl)c3cc(Cl)ccc3NC(=O)CN12 (stereo not drawn) | inactive |
| Clc1ccc(C(c2ccc(Cl)cc2)C(Cl)Cl)cc1 | 15.6 µM (active) and inactive |
| COc1ccc2c(c1OC)C(=O)O[C@@H]2[C@H]1c2cc3c(cc2CCN1C)OCO3 | inactive |

| Structure (SMILES) | Potency |
| --- | --- |
| CC1CN1 (stereo not drawn) | inactive |
| CC(C)(C#N)N=NC(C)(C)C#N | inactive |
| CCCCN(CCCCO)N=O | inactive |
| COP(=O)(CCC(=O)NCO)OC | inactive |
| Nc1ccc(-c2ccc(N)cc2)cc1 | inactive |
| CCCCCON=O | inactive |
| O=C(O)c1nn(Cc2ccc(Cl)cc2Cl)c2ccccc12 | inactive |
| OCC(Br)CBr (stereo not drawn) | inactive |
| COc1ccc(O)c(C(C)(C)C)c1 | 68.7 µM (active) |
| CCCC1CCCCN1 (stereo not drawn) | inactive |
| CC(C)OC(=O)Cc1ccccc1 | inactive |
| CN(C)C(=O)Nc1ccc(Cl)cc1 | inactive |
| CC1(C)[C@H](C(=O)O[C@H](C#N)c2cccc(Oc3ccccc3)c2)[C@@H]1C=C(Br)Br | inactive |
| CC(C)(O)C(Cl)(Cl)Cl | inactive |
| C/C=C/CC#N | inactive |
| [O-][Cl+]O | inactive |
